Results filed as inconclusive are left out. Activity calls are given as the source filed them. Unless noted, calls come from the whole dose curve; as a rule, active = well fitted curve in the direction sought with a large enough effect in the repeat runs; inconclusive = weak or mixed curves; inactive = no such curve, though single readings can be large; an effect the other way counts as inactive or inconclusive.
Key:
[1] = biological target: Retinoic acid receptor RXR-alpha (Homo sapiens) (UniProt P19793); assay: qHTS assay to identify small molecule agonists of the RXR signaling pathway (AID 1159527; calls by dose curve; note: nearly all actives have a fitted effect of over 35% in size)
Retinoic acid receptor RXR-alpha (Homo sapiens), sequence (P19793 whole entry, looked up): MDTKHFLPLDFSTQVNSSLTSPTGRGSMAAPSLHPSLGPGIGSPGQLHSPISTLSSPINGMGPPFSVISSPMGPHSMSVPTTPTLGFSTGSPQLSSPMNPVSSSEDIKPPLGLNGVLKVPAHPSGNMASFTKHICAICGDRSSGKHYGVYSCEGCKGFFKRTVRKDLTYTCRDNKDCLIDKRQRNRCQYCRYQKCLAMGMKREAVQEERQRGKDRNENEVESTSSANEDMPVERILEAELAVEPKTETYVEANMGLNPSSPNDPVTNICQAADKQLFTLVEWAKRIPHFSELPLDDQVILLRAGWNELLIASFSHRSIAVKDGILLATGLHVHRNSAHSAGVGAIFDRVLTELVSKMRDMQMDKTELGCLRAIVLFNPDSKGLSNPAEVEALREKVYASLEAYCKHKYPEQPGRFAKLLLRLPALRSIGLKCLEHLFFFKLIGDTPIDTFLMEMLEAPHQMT
In short: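 GeneBLAzer RXR-alpha-UAS-bla HEK 293T cells in 2% charcoal-stripped FBS medium were exposed to compounds for 16 hr at 37 C in agonist mode. Beta-lactamase reporter read as 460/530 nm FRET ratio after 2 hr substrate loading.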

[2] = qHTS assay to identify small molecule agonists of the RXR signaling pathway - cell viability counter screen (AID 1159529); note: series mostly up to about 77 µM; nearly all actives have a fitted effect of over 50% in size
In short: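 RXR-alpha-UAS-bla HEK 293T cells in medium with 2% charcoal-stripped FBS were pre-incubated 5 hr, then compound-treated 16 hr at 37 C. Viability was read by CellTiter-Glo luminescence in the same wells as the beta-lactamase assay, with tetraoctyl ammonium bromide as positive control.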

[3] = qHTS assay to identify small molecule antagonists of the retinoid acid receptor (RAR) signaling pathway - cell viability counter screen (AID 1159551); note: nearly all actives have a fitted effect of over 35% in size
In short: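 Cytotoxicity counter screen in C3RL4 cells: 6 h compound exposure with 1 uM retinol (final), viability from cellular ATP by luminescence.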

[4] = qHTS assay to identify small molecule antagonists of the retinoic acid receptor (RAR) signaling pathway (AID 1159552; note: nearly all actives have a fitted effect of over 50% in size; note: potency is the fitted concentration of half-maximal effect)
In short: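 Retinol signaling pathway inhibitors screened in C3RL4 RARE-luciferase reporter cells seeded overnight at 37 C, then compounds added with 1 uM (final) retinol as pathway substrate. After 6 hr at 37 C, luciferase luminescence read after 30 min at room temperature.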

[5] = qHTS assay to identify small molecule agonists of the retinoic acid receptor (RAR) signaling pathway (AID 1159553); note: potency is the fitted concentration of half-maximal effect
In short: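 Agonist activity was scored in C3RL4 cells bearing a retinoic acid response element luciferase construct. Cells were treated with compounds for 6 hr at 37 C, and luciferase signal was measured as luminescence.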

[6] = qHTS assay to identify small molecule antagonists of the estrogen related receptor (ERR) signaling pathway from Tox21 library - cell viability counter screen (AID 1224834); note: nearly all actives have a fitted effect of over 30% in size
In short: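 Cytotoxicity of test substances is gauged in the same ERR cells used for the antagonist screen, after 17.5 h of compound treatment at 37 C, by CellTiter-Fluor fluorescence measured after 30 min.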

[7] = biological target: Luciferin 4-monooxygenase (Photinus pyralis) (UniProt P08659); assay: qHTS assay to identify small molecule inhibitors of firefly luciferase (AID 1224835); note: series mostly up to about 120 µM; nearly all actives have a fitted effect of over 25% in size
Luciferin 4-monooxygenase (Photinus pyralis), sequence (P08659 whole entry, looked up): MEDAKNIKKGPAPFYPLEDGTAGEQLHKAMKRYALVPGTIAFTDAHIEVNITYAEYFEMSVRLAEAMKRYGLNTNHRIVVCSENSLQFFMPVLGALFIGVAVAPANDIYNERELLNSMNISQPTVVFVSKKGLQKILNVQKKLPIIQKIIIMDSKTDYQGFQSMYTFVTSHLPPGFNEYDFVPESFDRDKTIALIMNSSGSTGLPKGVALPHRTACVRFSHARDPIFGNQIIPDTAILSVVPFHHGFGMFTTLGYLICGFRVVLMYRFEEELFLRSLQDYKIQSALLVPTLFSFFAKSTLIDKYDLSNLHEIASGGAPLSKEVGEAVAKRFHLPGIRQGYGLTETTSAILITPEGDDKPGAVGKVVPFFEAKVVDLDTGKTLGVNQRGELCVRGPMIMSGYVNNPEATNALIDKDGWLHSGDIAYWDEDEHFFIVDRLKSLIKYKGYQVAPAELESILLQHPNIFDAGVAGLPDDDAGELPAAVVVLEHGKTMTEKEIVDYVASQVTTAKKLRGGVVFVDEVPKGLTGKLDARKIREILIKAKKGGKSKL
In short: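 Quantitative HTS format; KM concentrations of both substrates. Purified P. pyralis FLuc activity quantified from luminescence images.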

[8] = qHTS assay to identify small molecule agonists of the constitutive androstane receptor (CAR) signaling pathway - cell viability counter screen (AID 1224836); note: nearly all actives have a fitted effect of over 45% in size; note: potency is the fitted concentration of half-maximal effect; for viability change, negative = cytotoxic: series mostly up to about 92 µM
In short: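 HepG2 cells stably carrying hCAR and a CYP2B6-2.2kb reporter; 15-concentration compounds plus PK11195 (final 0.75 uM), 23 hr at 37 C/5% CO2. Viability read by CellTiter-Fluor fluorescence.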

[9] = biological target: Nuclear receptor subfamily 1 group I member 3 (Homo sapiens) (UniProt Q14994); assay: qHTS assay to identify small molecule antagonists of the constitutive androstane receptor (CAR) signaling pathway (AID 1224838); note: nearly all actives have a fitted effect of over 40% in size; note: potency is the fitted concentration of half-maximal effect
Nuclear receptor subfamily 1 group I member 3 (Homo sapiens), sequence (Q14994 whole entry, looked up): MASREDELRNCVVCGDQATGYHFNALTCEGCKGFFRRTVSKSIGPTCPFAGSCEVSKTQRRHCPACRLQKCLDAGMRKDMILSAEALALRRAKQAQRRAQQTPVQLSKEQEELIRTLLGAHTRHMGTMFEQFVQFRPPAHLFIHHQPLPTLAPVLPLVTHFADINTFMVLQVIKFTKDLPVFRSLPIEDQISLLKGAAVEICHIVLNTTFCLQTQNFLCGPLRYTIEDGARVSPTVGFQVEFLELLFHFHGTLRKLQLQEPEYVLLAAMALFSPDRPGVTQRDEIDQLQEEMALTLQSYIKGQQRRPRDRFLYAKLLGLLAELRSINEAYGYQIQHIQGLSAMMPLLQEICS
In short: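 Compounds were titrated across 15 concentrations onto HepG2 cells double-stably expressing hCAR and a CYP2B6-2.2kb reporter, together with 50 nM CITCO (final). After 24 h at 37 C, luciferase activity was measured by luminescence.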

[10] = qHTS assay to identify small molecule antagonists of the estrogen related receptor signaling pathway with the pleiotropic PPARgamma coactivator (PGC) from Tox21 10K library - cell viability counter screen (AID 1224840; active = well fitted cell-killing curve with a large enough effect in the repeat runs, not every such curve was filed as active; note: nearly all actives have a fitted effect of over 40% in size; note: potency is the fitted concentration of half-maximal effect)
In short: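 Step one, plate 2,000 PGC/ERR cells per well; step two, incubate 6 h at 37 C/5% CO2; step three, pin-transfer compounds; step four, incubate 17.5 h; step five, add CellTiter-Fluor and read fluorescence after 30 min.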

[11] = qHTS assay to identify small molecule antagonists of the estrogen related receptor signaling pathway with the pleiotropic PPARgamma coactivator (PGC) from Tox21 10K library (AID 1224841; call rule not given here; note: actives are mostly falling curves and most rising ones were filed inactive; nearly all actives have a fitted effect of over 50% in size; note: potency is the fitted concentration of half-maximal effect; for activity, negative = inhibition: series mostly up to about 92 µM)
In short: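 Antagonism in this quantitative HTS is taken from loss of luciferase signal in PGC/ERR cells. Cells (2,000/well) are treated with compounds in DMSO after a 6 h settling period and read by One-Glo luminescence after 18 h.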

[12] = qHTS assay to identify small molecule agonists of the estrogen related receptor signaling pathway with the pleiotropic PPARgamma coactivator (PGC) from Tox21 10K library (AID 1224842); note: nearly all actives have a fitted effect of over 15% in size; note: potency is the fitted concentration of half-maximal effect
In short: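 PGC/ERR reporter cells (NTP line) were seeded 2,000 per well, rested 6 h at 37 C/5% CO2, then pin-dosed with compounds in DMSO for 18 h at 37 C; luciferase read by One-Glo luminescence after 30 min at room temperature.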

[13] = qHTS assay to identify small molecule antagonists of the constitutive androstane receptor (CAR) signaling pathway - cell viability counter screen (AID 1224837); note: series mostly up to about 92 µM; nearly all actives have a fitted effect of over 45% in size
In short: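 Multiplexed cytotoxicity read-out for the CAR antagonist screen: double-stable HepG2-CYP2B6-hCAR cells co-treated with 50 nM CITCO (final) and compound over 15 concentrations, incubated 23 hr, then assessed by CellTiter-Fluor fluorescence.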

[14] = biological target: Nuclear receptor subfamily 1 group I member 3 (Homo sapiens) (UniProt Q14994); assay: qHTS assay to identify small molecule agonists of the constitutive androstane receptor (CAR) signaling pathway (AID 1224839); note: nearly all actives have a fitted effect of over 15% in size; note: potency is the fitted concentration of half-maximal effect;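 for activation: HepG2 cells stably carrying human CAR and a CYP2B6 luciferase reporter; series mostly up to about 92 µM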
In short: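 HepG2 cells stably co-transfected with hCAR and a CYP2B6-2.2kb luciferase reporter; compounds at 15 concentrations with 0.75 uM PK11195 present. After 24 hr at 37 C, luciferase read by ONE-Glo luminescence.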

[15] = qHTS assay to identify small molecule antagonists of the estrogen related receptor (ERR) signaling pathway - cell viability counter screen (AID 1224818);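 note: series mostly up to about 46 µM; viability measured after 17.5 h of compound exposure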
In short: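 Cells carrying the ERR pathway reporter were seeded and incubated for 6 hours before compound addition. After a 17.5-hour exposure at 37 C, live-cell protease activity was measured by CellTiter-Fluor fluorescence following 30 minutes of incubation.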

[16] = qHTS assay to identify small molecule antagonists of the estrogen related receptor (ERR) signaling pathway (AID 1224819;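 note: luminescence from an ERR-driven luciferase reporter measured with One-Glo reagent; series mostly up to about 46 µM; nearly all actives have a fitted effect of over 50% in size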)
In short: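 Compounds dissolved in DMSO were pin-transferred onto ERR cells that had been plated 6 h earlier, and cells were then incubated 18 h at 37 C; signal was luciferase luminescence via One-Glo.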

[17] = qHTS assay to identify small molecule agonists of the estrogen related receptor (ERR) signaling pathway (AID 1224820)
In short: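 Quantitative HTS of the LOPAC library used NTP ERR reporter cells treated 18 h at 37 C. Signal is luminescence after One-Glo addition and a 30 min room-temperature incubation.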

[18] = tested on: estrogen-related receptor alpha (ERRalpha) with PGC-1alpha coactivator, human; assay: qHTS assay to identify small molecule antagonists of the estrogen related receptor signaling pathway with the pleiotropic PPARgamma coactivator (PGC) (AID 1224821; calls by dose curve)
In short: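 Quantitative HTS for antagonism: PGC/ERR cells received compounds after 6 h attachment and were incubated 18 h at 37 C, with luminescence (One-Glo) as the endpoint.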

[19] = qHTS assay to identify small molecule antagonists of the estrogen related receptor signaling pathway with the pleiotropic PPARgamma coactivator (PGC) cell viability counter screen (AID 1224822;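 note: series mostly up to about 46 µM; viability read after 17.5 h compound exposure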)
In short: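 Seed PGC/ERR cells (2,000/well); incubate 6 h at 37 C/5% CO2; pin-transfer compounds in DMSO; incubate 17.5 h at 37 C; add CellTiter-Fluor; after 30 min read fluorescence.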

[20] = qHTS assay to identify small molecule agonists of the estrogen related receptor signaling pathway with the pleiotropic PPARgamma coactivator (PGC) (AID 1224823)
In short: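 Cell-based luciferase assay in the NTP-supplied PGC/ERR line, 2,000 cells/well; 18 h compound exposure at 37 C, luminescence after One-Glo.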
% is set by controls: 0 for no effect and ±100 for the full control effect.

O=[Se]=O
inactive: Potency [1] | Potency [2] | Potency [3] | Potency [4] | Potency [5] | Potency [6] | Potency [7] | Potency [12]
active: Potency [8] 21.5 µM | Potency [9] 27.1 µM | Potency [10] 17.1 µM | Potency [11] 13.6 µM

C=CCN1CC[C@]23c4c5ccc(O)c4O[C@H]2C(=O)CC[C@@]3(O)[C@H]1C5
inactive: Potency [1] | Potency [2] | Potency [3] | Potency [4] | Potency [5] | Potency [6] | Potency [8] | Potency [13] | Potency [10] | Potency [11] | Potency [12]

Sc1ccccc1Cl
inactive: Potency [1] | Potency [2] | Potency [3] | Potency [4] | Potency [5] | Potency [6] | Potency [7] | Potency [8] | Potency [13] | Potency [9] | Potency [10] | Potency [11] | Potency [12]

Nc1nc(=S)[nH][nH]1
inactive: Potency [1] | Potency [2] | Potency [3] | Potency [4] | Potency [5] | Potency [6] | Potency [7] | Potency [8] | Potency [13] | Potency [10] | Potency [11] | Potency [12]

CN1C(=O)NC(=O)C(C)(C2=CCCCC2)C1=O (centres undefined)
inactive: Potency [1] | Potency [2] | Potency [3] | Potency [4] | Potency [5] | Potency [6] | Potency [7] | Potency [8] | Potency [14] | Potency [10]

C=CCCl
inactive: Potency [1] | Potency [2] | Potency [3] | Potency [4] | Potency [5] | Potency [6] | Potency [7] | Potency [8] | Potency [13] | Potency [9] | Potency [10]

c1ccc(C2CC2)c(OCC2=NCCN2)c1
inactive: Potency [1] | Potency [2] | Potency [3] | Potency [4] | outcome [15] | outcome [16] | outcome [17] | Potency [18] | Potency [19] | outcome [20] | Potency [6] | Potency [7] | Potency [13] | Potency [10] | Potency [11] | Potency [12]

COC(=O)C(Br)CBr (centres undefined)
inactive: Potency [1] | Potency [2] | Potency [3] | Potency [4] | Potency [5] | Potency [6] | Potency [7] | Potency [8] | Potency [13] | Potency [9] | Potency [14] | Potency [10] | Potency [12]

Cc1ccc(N)cc1C
active: Potency [5] 69.1 µM | Potency [14] 4.9 µM | Potency [12] 3.47 µM
inactive: Potency [1] | Potency [2] | Potency [3] | Potency [4] | Potency [6] | Potency [7] | Potency [8] | Potency [13] | Potency [9] | Potency [10] | Potency [11]

c1ccc(CN2CCNCC2)cc1
inactive: Potency [1] | Potency [2] | Potency [3] | Potency [4] | Potency [6] | Potency [7] | Potency [8] | Potency [13] | Potency [9] | Potency [14] | Potency [10]

O=S(=O)(Cl)c1ccccc1
inactive: Potency [1] | Potency [2] | Potency [3] | Potency [4] | Potency [5] | Potency [6] | Potency [7] | Potency [8] | Potency [13] | Potency [9] | Potency [14] | Potency [10]

C=CCC1([C@H](C)CCC)C(=O)NC(=O)NC1=O
inactive: Potency [1] | Potency [2] | Potency [3] | Potency [4] | Potency [6] | Potency [7] | Potency [8] | Potency [13] | Potency [9] | Potency [14] | Potency [10]

O=C(C(Cl)(Cl)Cl)C(Cl)(Cl)Cl
inactive: Potency [1] | Potency [2] | Potency [3] | Potency [4] | Potency [5] | Potency [6] | Potency [7] | Potency [8] | Potency [10]

CC(C)=CCOc1c2occc2cc2ccc(=O)oc12
active: Potency [14] 10.6 µM
inactive: Potency [1] | Potency [2] | Potency [3] | Potency [4] | Potency [5] | outcome [15] | outcome [17] | Potency [18] | Potency [19] | outcome [20] | Potency [6] | Potency [7] | Potency [8] | Potency [13] | Potency [9] | Potency [10] | Potency [11] | Potency [12]

CCOC(=O)CBr
inactive: Potency [1] | Potency [2] | Potency [3] | Potency [4] | Potency [5] | Potency [6] | Potency [7] | Potency [8] | Potency [9] | Potency [14] | Potency [10]

COP(=O)(OC)O/C(=C/Cl)c1cc(Cl)c(Cl)cc1Cl
active: Potency [4] 57.5 µM | Potency [11] 8.13 µM
inactive: Potency [1] | Potency [2] | Potency [3] | Potency [7] | Potency [8] | Potency [12]

C=CC(=O)OC
inactive: Potency [1] | Potency [2] | Potency [3] | Potency [4] | Potency [6] | Potency [8] | Potency [13] | Potency [9] | Potency [14] | Potency [10]

NCC(CC(=O)O)c1ccc(Cl)cc1 (centres undefined)
inactive: activation [1] 1.21% [at 0.29 µM] | activity change, negative = cytotoxicity [2] 15% [at 0.29 µM] | activity change, negative = cytotoxicity [3] -0.97% [at 0.349 µM] | outcome [15] | outcome [16] | outcome [17] | Potency [18] | Potency [19] | outcome [20] | viability change, negative = cytotoxic [6] 4.17% [at 0.349 µM] | activity change, negative = inhibition [7] 0.511% [at 0.435 µM] | viability change, negative = cytotoxic [8] 7.94% [at 0.349 µM] | activity change, negative = cytotoxicity [13] 8.53% [at 0.349 µM] | viability change, negative = cytotoxic [10] 7.5% [at 0.349 µM] | activity, negative = inhibition [11] -1% [at 0.349 µM] | activation [12] -1% [at 0.349 µM]

CN(N=O)c1ccc([N+](=O)[O-])cc1
inactive: Potency [1] | Potency [2] | Potency [3] | Potency [5] | Potency [6] | Potency [7] | Potency [8] | Potency [13] | Potency [9] | Potency [10]

c1ccoc1
inactive: Potency [1] | Potency [2] | Potency [3] | Potency [6] | Potency [7] | Potency [8] | Potency [10]

CCOC(=O)C(Cl)C(C)=O (centres undefined)
inactive: Potency [1] | Potency [2] | Potency [3] | Potency [6] | Potency [7] | Potency [8] | Potency [13] | Potency [10]

Source: PubChem BioAssay (Tox21)
